Measurements published in PubChem BioAssay.
Unmarked numbers belong to inactive results.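 The calls were made as follows: active = RAM network inhibition above 8.4% in each of two replicates, 3 SD over the compound average; inconclusive = above 8.4% inhibition in only one replicate; inactive = 8.4% inhibition or less in each replicate.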

experiment: RAM signaling pathway blockade in yeast – S. cerevisiae, Pdr1DBD-CYC8 efflux-inhibited sensitized strain, primary screen (AID 1298);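 also: 0% = DMSO untreated cells without growth and 100% = 10 µM 1-NA-PP1 full growth; higher means more yeast growth rescued from 5-FOA killing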; conditions: S. cerevisiae cbk1-as DSE1-URA3 strain, 5-FOA growth OD615, 2 d; at 50 µM; stronger effect = higher value

Structure (SMILES)	RAM network inhibition
Nc1nc(Nc2ccccc2Br)nc(C(F)(F)F)n1	0.72%
O=C(c1ccc(F)cc1)c1cn[nH]c1-c1ccccc1O	4.4%
CC(C)NC(=O)CCCc1ccccc1	-0.58%
COc1ccc(C2N(c3ccc(Cl)cc3)C(=O)C3CCCN32)cc1 (stereo not drawn)	0.88%
Cn1c(CCNC(=O)C(C)(C)C)nc2ccccc21	4.43%
CCCCN1C(=O)C(O)(CC(=O)c2ccccc2OC)c2ccccc21 (stereo not drawn)	2.02%
CCC(=O)Nc1c2c(nn1-c1ccc(F)cc1)CS(=O)C2 (stereo not drawn)	2.18%
O=C(Cn1c(=O)oc2cc(S(=O)(=O)N3CCOCC3)ccc21)N1CCc2ccccc2C1	4.35%
O=C(CCCN1C(=O)c2ccccc2C1=O)Nc1ccccc1C(=O)N1CCOCC1	3.36%
CCCCn1c(CCC(=O)O)ccc1-c1cccs1	-1.84%
FC(F)(F)c1nnc2ccc(-n3ccnc3)nn12	3.79%
CCOC(=O)C1Cc2ccccc2C(=O)O1 (stereo not drawn)	5.42%
Cc1ccc(N2CCN(C(=O)c3ccccc3F)CC2)c(C)c1	4.91%
CN=C1SC(CC(=O)Nc2ccccc2F)C(=O)N1C (stereo not drawn)	1.28%
CC(=O)Nc1ccc(NC(=O)c2oc3cc(C)c(C)cc3c2C)cc1	5.95%
CC(=O)Nc1ccc(S(=O)(=O)Nc2cccc(C(=O)NC(C)(C)C)c2)cc1	6.92%
CCc1nnc(NC(=O)CCC(=O)O)s1	2.03%
OC(COc1ccc(Cl)c2ccccc12)CN1CCN(c2ccccn2)CC1 (stereo not drawn)	4.46%
